Common to all, as to experiment: NCI-60 one-dose screen, 48 h (100 = growth as untreated, 0 = no growth, -100 = all killed)
Holding throughout (conditions): 10 µM unless noted

Assay [1] deals with DU-145 prostate.
Assay [2] deals with K-562 leukemia.
Assay [3] relates to MALME-3M melanoma.
In assay [4] the test system is MDA-MB-231 breast.
Assay [5] concerns SF-268 CNS.
The test system of assay [6] is SF-295 CNS.
For assay [7], the system named is SF-539 CNS.
Assay [8] concerns UACC-257 melanoma.
The subject of assay [9] is M14 melanoma.
In assay [10] the test system is RXF 393 renal.

Molecules are shown by their SMILES. The panel holds about 83,000 compounds, 20% with a hit somewhere; the sample as a whole holds those more often.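 Percent growth is the endpoint: 0 to 100 indicates growth inhibition (40 means 60% inhibition), 0 means no net growth, and negative values indicate cell death.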 A number with no mark means an inactive call. The source made the active and inactive calls. The calls were made as follows: active = growth percent below 10; inactive = the rest.

For `CCc1ccccc1C(=O)N(CC)CC`, the growth in [1] is 104%; in assay [2], 106%; in assay [3], 102%; in [4], 100%; in assay [5] it was 97.5%; in assay [6], 97.6%. In addition, the values for the growth in assay [7], in assay [8] and in assay [9] were 94.9%, 103% and 103%, respectively.

Regarding `O=C(O)c1cc(I)ccc1O`, the growth in [1] is 116%; in [2], 114%; in assay [3], 90.3%; in assay [4], 110%; in [5], 111%; in [6], 105%. In addition, the growth in assay [7] is 97.7%; in assay [8], 104%; in assay [9], 110%.

With `O=C1NCC2CCCC1C2` (stereo unspecified), the growth in [1] is 113%; in assay [2] it was 106%; in assay [3], 109%; in assay [4], 102%; in [10], 103%; in assay [5], 103%. The growth in [7] was 111%; in assay [8] it was 81.7%; in assay [9], 96.7%.

Turning to `Clc1ncnc2nc[nH]c12`, the growth is 91% in assay [1]; 90.1% in assay [2]; 106% in [3]; 99% in [4]; 95.8% in assay [5]; 107% in assay [6]. The growth in [7] was 86.4%; in assay [8] it was 103%; in assay [9] it was 97.5%.

With `CCN(CC)CCCC(C)NC(=S)N/N=C(\C)c1ccccn1` (stereo unspecified), the growth in [1] is 42.1%; in assay [2], 38.7%; in [3], 33.5%; in assay [4] it was 36.8%; in assay [10], 49.4%; in assay [5] it was 43.7%. Besides, the results for the growth in [7], in [8] and in assay [9] were 31.2%, 57.4% and 37.2%, respectively.

As for `Cc1ccnc(Nc2nc3ccccc3[nH]2)n1`, the growth in assay [1] is 123%; in assay [2], 97.8%; in assay [3], 104%; in [4], 109%; in assay [10] it was 116%; in assay [6], 102%. For the same compound, the growth in assay [7] is 98%; in assay [8], 105%; in assay [9], 97%.

With `O=C(c1ccc(Cl)cc1)N1CCCCC1`, the growth in assay [1] is 115%; in [2], 97.2%; in assay [3], 109%; in assay [4], 94.4%; in [5], 104%; in assay [6], 99.2%. Moreover, the results for the growth in assay [7], in assay [8] and in assay [9] were 98.5%, 94% and 104%, respectively.

`NS(=O)(=O)c1cc(=O)[nH]c(=O)[nH]1`: the growth in assay [1] is 114%; in [2], 131%; in [3], 90.7%; in [4] it was 115%; in [5] it was 110%; in [6] it was 109%. The growth is 111% in assay [7], 113% in assay [8] and 102% in assay [9].

For `NNc1ncnc2c1ncn2C1OC(CO)C(O)C1O` (stereo unspecified), the growth was 19.3% in [1]; 30.4% in [2]; 122% in [3]; 10.7% in assay [4]; 50.3% in assay [5]; 38.7% in assay [6]. Further, the growth in assay [7] is 90.9%; in [8], 84.9%; in assay [9] it was 31.6%.

Consider `ON1CCCC1`, for which the growth in assay [1] is 113%; in assay [2], 90.7%; in assay [3] it was 106%; in [4] it was 114%; in [10], 107%; in assay [5], 106%. In addition, the growth in assay [7] is 108%; in assay [8], 102%; in assay [9] it was 104%.

Regarding `NNc1ncnc2nc[nH]c12`, the growth in assay [1] was 36.6%; in assay [2], 48.4%; in [3] it was 120%; in [4], 14.9%; in [5], 83.7%; in assay [6], 45.9%. The growth in [7] was 101%; in [8], 45.1%; in [9], 48%.

Regarding `COc1ccc2c(c1)Nc1ccccc1S2`, the growth is 116% in assay [1]; 102% in [2]; 105% in assay [3]; 109% in assay [4]; 115% in [10]; 108% in assay [6]. In addition, the results for the growth in [7], in assay [8] and in assay [9] were 103%, 115% and 101%, respectively.

Take `COc1ccc(NNS(=O)(=O)O)cc1`: the growth is 111% in [1]; 99.5% in assay [2]; 104% in assay [3]; 95.1% in assay [10]; 106% in assay [5]; 92.5% in [6]. For the same compound, the growth in assay [7] is 95.1%; in [9] it was 92.5%.

As for `CC(=O)NC(O)C(Cl)Cl` (stereo unspecified), the growth was 99.2% in assay [1]; 84.3% in assay [2]; 96.7% in assay [3]; 113% in assay [10]; 95% in [5]; 93.6% in assay [6]. Moreover, the growth in [7] is 90.6%; in assay [8], 107%; in assay [9], 110%.

Take `CNc1ccccc1C(N)=O`: the growth was 107% in assay [1]; 108% in assay [2]; 97.9% in assay [3]; 98.1% in assay [10]; 100% in assay [5]; 95.5% in [6]. For the same compound, the growth in [7] is 97.6%; in [8] it was 98.4%; in assay [9], 96.2%.

For the compound `C=CCNC(=S)N/C=C(/C(=O)c1ccccc1)c1ccccc1`, the growth was 109% in assay [1]; 102% in [2]; 107% in [4]; 111% in assay [10]; 98.2% in assay [5]; 110% in assay [6]. The growth was 101% in [7] and 109% in assay [8].

As for `COc1ccc(C2CC(c3ccccc3)=Nc3ccccc3S2)cc1` (stereo unspecified), the growth in assay [1] was 99.8%; in assay [2], 77.9%; in assay [3], 82.5%; in assay [4] it was 98.9%; in assay [5], 105%; in [7], 111%. The figures for the growth in assay [8] and in assay [9] were 103% and 106%, respectively.

Consider `Ic1cccs1`, for which the growth in [1] was 107%; in assay [2], 102%; in assay [3] it was 94.6%; in [10], 119%; in assay [5] it was 99.3%; in assay [6], 95.9%. In addition, the growth in assay [7] was 101%; in assay [8], 99.5%; in [9] it was 104%.

On to `COc1ccc(/C=C\C(=O)/C=C/c2ccc(OC)cc2)cc1`, for which the growth is 96.4% in assay [1]; 9.76% (active) in assay [2]; 95.1% in [3]; 100% in assay [10]; 105% in [5]; 101% in assay [6]. In addition, the growth in assay [7] was 62.8%; in assay [8] it was 106%; in [9] it was 40.2%.

Take `O=S(=O)(c1ccc(NC(=S)NCc2cccnc2)cc1)N1CCCCC1`: the growth in assay [1] is 46.9%; in assay [2] it was 33%; in assay [3] it was 90.3%; in [4], 95.1%; in assay [5] it was 72.6%; in assay [7], 31.9%. The growth in assay [8] is 101%; in [9] it was 39.7%.

On to `C1C[S+]2CC[S+]1CC2`, for which the growth in assay [1] is 105%; in [2] it was 104%; in [3], 99.9%; in assay [10], 106%; in assay [5], 102%; in [6] it was 99%. Moreover, the growth in assay [7] is 108%; in [8], 94.9%; in assay [9], 101%.

`COC(=O)c1cccc([N+](=O)[O-])c1`: the growth in assay [1] is 105%; in assay [2], 120%; in assay [3] it was 102%; in assay [10], 108%; in assay [5], 102%; in [6] it was 105%. In addition, the values for the growth in [7], in assay [8] and in [9] were 98.5%, 95.5% and 105%, respectively.

Consider `N#C/C(=C\NC(=S)N=Nc1c(O)[nH]c2ccccc12)c1nc2ccccc2s1`, for which the growth was 113% in assay [1]; 101% in assay [2]; 87.9% in [4]; 101% in assay [10]; 102% in [5]; 107% in assay [6]. Also, the results for the growth in assay [7], in assay [8] and in [9] were 103%, 94.9% and 101%, respectively.

Turning to `Clc1cccc(Cl)c1C1CSc2ccccc2N=C1c1ccccc1` (stereo unspecified), the growth in [1] is 59.6%; in [2], 4.38% (active); in assay [3] it was 110%; in assay [4], 70.5%; in [5], 73.4%; in assay [7] it was 101%. Further, the figures for the growth in assay [8] and in assay [9] were 51.4% and 86.6%, respectively.

`C/C(=N\N=C(/C)c1cccc([N+](=O)[O-])c1)c1cccc([N+](=O)[O-])c1`: the growth was 95.3% in [1]; 98.3% in assay [2]; 85% in assay [3]; 93.9% in assay [10]; 80.2% in assay [5]; 95.8% in assay [6]. For the same compound, the growth in assay [7] was 93.4%; in assay [8], 87.6%; in assay [9] it was -36.5% (active).

As for `CN(C)c1ccc(/C=C/C(=O)c2ccc(NC(N)=O)cc2)cc1`, the growth in assay [1] is 98.8%; in assay [2], 64.6%; in assay [3], 82.3%; in [10], 107%; in assay [5], 99%; in assay [6], 98.8%. Moreover, the growth in assay [7] was 81.1%; in assay [8], 89.9%; in assay [9], 86.8%.

Consider `O=C(O)c1ccc([N+](=O)[O-])cc1S(=O)(=O)O`, for which the growth in assay [1] is 104%; in assay [2] it was 107%; in assay [3], 108%; in assay [10] it was 114%; in assay [5], 98%; in assay [6], 102%. Besides, the growth in assay [7] is 107%; in assay [8], 100%; in [9] it was 108%.

For `O=C1C=CC(=O)C2=C1CCCC2`, the growth in assay [1] was 101%; in [2], 46.3%; in assay [3], 91.9%; in assay [10], 103%; in assay [5] it was 93.7%; in assay [6], 104%. Moreover, the growth in assay [7] is 104%; in assay [8], 95.6%; in assay [9], 96.4%.

Take `OC1Cc2ccccc2C1`: the growth in assay [1] was 103%; in assay [2] it was 48.3%; in [3], 95.2%; in assay [10], 101%; in [5], 102%; in [6], 95.2%. The growth in [7] is 97.1%; in assay [8], 90.9%; in [9], 94.9%.

Turning to `CC(C)C(C)(C)C(=O)C(C)(C)C(C)(C)C`, the growth in assay [1] is 107%; in [2], 96.8%; in assay [3] it was 92.6%; in assay [10], 104%; in assay [5], 102%; in assay [6] it was 95.8%. The results for the growth in assay [7], in assay [8] and in [9] were 98.8%, 92.6% and 114%, respectively.

As for `O=c1cc(C(F)(F)F)[nH]c(=S)[nH]1`, the growth in assay [1] is 109%; in [2] it was 111%; in [3], 96.6%; in assay [10], 104%; in assay [5] it was 121%; in [6], 98.3%. Also, the growth was 96.5% in assay [7], 99.2% in [8] and 108% in [9].

In the case of `CCN(C(C)=O)c1ccc([N+](=O)[O-])cc1`, the growth was 110% in assay [1]; 107% in assay [2]; 101% in assay [3]; 106% in assay [10]; 103% in [5]; 108% in [6]. Further, the growth in assay [7] was 109%; in [8], 94.9%; in assay [9] it was 113%.

Consider `C=C(c1ccc(N(C)C)cc1)c1ccc(N(C)C)cc1`, for which the growth in assay [1] was 20.3%; in assay [2] it was 5.61% (active); in assay [3] it was 20.6%; in assay [10] it was -11% (active); in assay [5] it was 31.2%; in assay [6], 21%. Moreover, the results for the growth in assay [7] and in assay [8] were -44.9% (active) and 52.3%, respectively.

The record behind these values is PubChem BioAssay (NCI).
